Experiments:
[1] = tested on: Vero E6 infected with SARS-CoV-2; assay: morphology score (similarity to uninfected cells); higher = more like uninfected cells; conditions: 24 h
[2] = tested on: Vero E6 infected with SARS-CoV-2; assay: SARS-CoV-2 infection rate relative to infected DMSO; higher = more infection, active = 60 or less; conditions: 24 h

| Compound | morphology score [1] | SARS-CoV-2 infection rate [2] |
| --- | --- | --- |
| COc1cccc2c1C(=O)c1c(O)c3c(c(O)c1C2=O)C[C@@](O)(C(C)=O)C[C@@H]3O[C@H]1C[C@H](N)[C@H](O)[C@H](C)O1 [daunorubicin] (10 µM) | -0.0163 | 106% (inactive) |
| CSc1ccc([C@H]2CN3CCC[C@H]3c3ccccc32)cc1 (racemic) (10 µM) | 0.328 | 86.5% (inactive) |
| CNC(=O)c1c(C)oc2cc(Oc3ncnc4cc(OC)c(OC)cc34)ccc12 [fruquintinib] (10 µM) | 0.0139 | 110% (inactive) |
| O=C(Nc1nc2ccc(NC(=O)C34CC5CC(CC(C5)C3)C4)cc2s1)c1ccccc1 (0.833333 µM) | -0.0802 | 105% (inactive) |
| Clc1ccccc1C(c1ccccc1)(c1ccccc1)n1cccn1 (10 µM) | 0.0967 | 100% (inactive) |
| NC(N)=Nc1nc(CSCC/C(N)=N/S(N)(=O)=O)cs1 [Famotidine] (10 µM) | -0.0119 | 106% (inactive) |
| c1ccc(C(O[C@@H]2CCCN(CCc3ccc4c(c3)OCO4)C2)c2ccccc2)cc1 [zamifenacin] (10 µM) | 0.152 | 96% (inactive) |
| Nc1nc(NC2CC2)cc(-c2cccc(Cl)c2Cl)n1 (10 µM) | 0.121 | 97% (inactive) |
| O=C(O)CNC(=O)c1ccccc1 [hippuric-acid] (10 µM) | -0.0766 | 109% (inactive) |
| COc1ccc(F)c(F)c1C(=O)c1cnc(NC2CCN(S(C)(=O)=O)CC2)nc1N (10 µM) | -0.352 | 118% (inactive) |
| CCCN1CCC[C@@H]2Cc3nc(N)ncc3C[C@H]21 [quinelorane] (10 µM) | 0.13 | 106% (inactive) |
